Screen size: about 360,000 compounds; about 16,000 (4.4%) were called active. Entries that show only a call come without a potency. Another 9% or so got no clear call; they are omitted. The call rests on the fitted dose curve; in most records, active means well fitted inhibition curve with a large enough effect; inconclusive means small, poorly fitted or top-dose-only effect; inactive means no such curve, though single readings can be large or run the other way. Many of the other results were omitted from the sample, so actives are more common in it than they were.
Each compound was assayed against Bromodomain adjacent to zinc finger domain protein 2B (Homo sapiens) (UniProt Q9UIF8) (assay: qHTS Assay for Inhibitors of BAZ2B). Conditions: AlphaScreen BAZ2B-H3K14Ac peptide displacement; series mostly up to 114 µM.
Bromodomain adjacent to zinc finger domain protein 2B (Homo sapiens), sequence (Q9UIF8 whole entry, looked up, the tested form may be a part): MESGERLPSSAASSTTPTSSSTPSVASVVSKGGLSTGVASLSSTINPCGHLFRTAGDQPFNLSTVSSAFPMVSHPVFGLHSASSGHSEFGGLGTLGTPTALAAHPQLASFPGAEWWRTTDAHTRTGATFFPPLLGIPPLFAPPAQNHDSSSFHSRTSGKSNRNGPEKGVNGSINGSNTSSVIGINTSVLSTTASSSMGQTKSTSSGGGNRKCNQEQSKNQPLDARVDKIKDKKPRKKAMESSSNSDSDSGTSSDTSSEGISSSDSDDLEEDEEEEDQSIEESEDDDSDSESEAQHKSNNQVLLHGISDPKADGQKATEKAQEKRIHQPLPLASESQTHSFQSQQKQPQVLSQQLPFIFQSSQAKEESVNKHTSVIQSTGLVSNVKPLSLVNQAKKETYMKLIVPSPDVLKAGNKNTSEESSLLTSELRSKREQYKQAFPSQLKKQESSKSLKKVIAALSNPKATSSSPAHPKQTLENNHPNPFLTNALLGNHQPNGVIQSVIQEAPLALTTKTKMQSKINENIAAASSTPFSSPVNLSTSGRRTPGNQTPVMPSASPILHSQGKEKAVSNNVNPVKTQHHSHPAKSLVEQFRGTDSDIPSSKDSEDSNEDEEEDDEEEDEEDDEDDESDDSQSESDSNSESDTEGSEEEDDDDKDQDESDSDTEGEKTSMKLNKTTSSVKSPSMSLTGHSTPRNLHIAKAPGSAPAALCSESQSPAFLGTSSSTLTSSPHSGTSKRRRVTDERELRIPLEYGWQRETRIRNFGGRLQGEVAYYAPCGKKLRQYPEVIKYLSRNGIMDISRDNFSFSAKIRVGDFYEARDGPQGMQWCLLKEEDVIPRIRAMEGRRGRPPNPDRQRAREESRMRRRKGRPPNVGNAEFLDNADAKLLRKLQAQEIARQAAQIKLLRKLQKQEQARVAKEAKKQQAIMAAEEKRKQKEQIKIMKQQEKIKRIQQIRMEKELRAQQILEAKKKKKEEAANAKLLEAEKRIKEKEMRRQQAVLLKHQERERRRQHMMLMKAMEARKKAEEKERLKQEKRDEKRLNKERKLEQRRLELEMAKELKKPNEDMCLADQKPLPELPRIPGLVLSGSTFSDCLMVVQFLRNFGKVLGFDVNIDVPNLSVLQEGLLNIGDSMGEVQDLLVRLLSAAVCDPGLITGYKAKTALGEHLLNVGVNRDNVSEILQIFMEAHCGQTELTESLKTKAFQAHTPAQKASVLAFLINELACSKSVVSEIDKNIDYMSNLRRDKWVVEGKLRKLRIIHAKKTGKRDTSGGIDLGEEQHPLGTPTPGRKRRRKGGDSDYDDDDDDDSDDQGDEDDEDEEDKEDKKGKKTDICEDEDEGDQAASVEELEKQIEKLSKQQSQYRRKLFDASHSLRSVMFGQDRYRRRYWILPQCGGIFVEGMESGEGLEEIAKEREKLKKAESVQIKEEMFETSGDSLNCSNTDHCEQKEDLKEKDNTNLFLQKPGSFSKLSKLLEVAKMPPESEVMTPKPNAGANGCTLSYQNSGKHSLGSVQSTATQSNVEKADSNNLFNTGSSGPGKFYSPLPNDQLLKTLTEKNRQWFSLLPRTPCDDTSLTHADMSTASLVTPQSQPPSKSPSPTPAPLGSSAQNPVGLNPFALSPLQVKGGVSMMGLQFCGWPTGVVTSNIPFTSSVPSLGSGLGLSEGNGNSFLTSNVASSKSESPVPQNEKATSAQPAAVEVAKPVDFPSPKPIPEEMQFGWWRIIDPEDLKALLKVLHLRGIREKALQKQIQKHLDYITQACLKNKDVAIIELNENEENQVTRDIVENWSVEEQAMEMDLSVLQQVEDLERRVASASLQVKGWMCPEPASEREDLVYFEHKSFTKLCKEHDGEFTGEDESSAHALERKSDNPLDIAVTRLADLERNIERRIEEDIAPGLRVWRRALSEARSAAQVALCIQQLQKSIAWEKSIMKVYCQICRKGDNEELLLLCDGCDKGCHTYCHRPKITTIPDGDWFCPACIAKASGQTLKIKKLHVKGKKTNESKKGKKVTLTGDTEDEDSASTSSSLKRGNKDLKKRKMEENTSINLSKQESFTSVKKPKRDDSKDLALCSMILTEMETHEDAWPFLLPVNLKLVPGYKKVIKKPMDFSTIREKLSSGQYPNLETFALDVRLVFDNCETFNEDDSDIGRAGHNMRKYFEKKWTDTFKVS
Procedure, shortened: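 Complex of BAZ2B and biotin-H3K14Ac (50 nM apiece) forms over 30 min at RT, then faces library compounds up to 110 uM for another 30 min; AlphaScreen beads added, 20 min dark incubation, luminescence read.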
For COc1ccc2c(c1OC)C(=O)N(c1ccc(O)cc1)C2, the Potency was “inactive”. With Cc1ccc(C(=O)Nc2ccc3c(c2)OCO3)cc1S(=O)(=O)N1CCCCC1 the Potency was “inactive”. In the case of COc1ccc(OC)c(Nc2nc(-c3ccc(O)c(O)c3)cs2)c1, the Potency is reported as 50.1 µM (active). In the case of O=C(N/N=C/c1c[nH]c2ccccc12)c1cc2ccccc2o1, the Potency is reported as “inactive”. With O=C(NCCSc1ccccc1)c1ccco1 the Potency was “inactive”. For Cc1c(C(=O)NCc2ccccc2Br)oc2ccc3c(c12)C(=O)CC(C)(C)O3, the Potency was “inactive”. For O=C(CSc1nc2ccccc2c(=O)[nH]1)Nc1nc(-c2ccc(Br)cc2)cs1, the Potency was 79.4 µM (active). In the case of CCc1ccc2oc(-c3ccc(C)c(NC(=O)/C=C/c4ccco4)c3)nc2c1, the Potency is reported as “inactive”. In the case of COc1ccc(-n2c(=O)[nH]c3cc(C(=O)NCCc4ccc(OC)c(OC)c4)ccc3c2=O)c(OC)c1, the Potency is reported as “inactive”. In the case of COC(=O)c1ccc(NC(=O)CSc2n[nH]c(-c3ccccc3)n2)cc1, the Potency is reported as “inactive”. For CC1=NN(Cc2ccccc2)C(=O)/C1=C/c1ccc(N(C)C)cc1, the Potency was 2 µM (active). With COc1ccc(CCNC(=S)N2CCN(S(=O)(=O)c3ccc(Cl)cc3)CC2)cc1 the Potency was “inactive”. With O=C(c1cccs1)N(C(=O)c1cccs1)c1ccccn1 the Potency was “inactive”. In the case of COc1ccc(C(=O)COC(=O)c2ccc([N+](=O)[O-])s2)cc1OC, the Potency is reported as “inactive”. In the case of COc1ccc(C2=NC(c3ccncc3)=Nc3ccc(Br)cc3N2)cc1, the Potency is reported as 28.2 µM (active). With COc1ccc(C2C(=O)N(C3CCCCCC3)CC(=O)N2CCc2ccc(Cl)cc2)cc1OC (centres undefined) the Potency was “inactive”. With Cc1ccc(C2=N/C(=C\c3ccc(OS(=O)(=O)c4ccc(C)cc4)cc3)C(=O)O2)cc1 the Potency was “inactive”. In the case of CCOc1ccc(-c2cc(C)n3nc(C(=O)Nc4ccc(C)c(C)c4)cc3n2)cc1, the Potency is reported as “inactive”. With Cc1cc(C)cc(NS(=O)(=O)c2ccc(-c3cc(C)no3)s2)c1 the Potency was “inactive”. In the case of COc1ccc(-c2nc(Cn3c(=O)cc(C)c4c(C)nn(-c5ccccc5)c43)c(C)o2)cc1OC, the Potency is reported as “inactive”. COc1ccccc1C(=O)Nc1c(C(=O)Nc2ccc(C)cc2)oc2ccccc12 was tested, and the Potency was “inactive”. With COC(=O)c1cccc(NC(=O)c2cccc(N3C(=O)CCC3=O)c2)c1 the Potency was “inactive”. With COc1ccc(/C=C/C(=O)c2cc(Br)ccc(=O)c2O)cc1 the Potency was 44.7 µM (active). For CCOc1cc(C(=O)O)ccc1OCCOc1ccccc1, the Potency was “inactive”. For COc1ccc(-c2onc(C)c2C)cc1S(=O)(=O)NCC1CCN(Cc2cccc(F)c2)CC1, the Potency was “inactive”. C/C(=N\NC(=O)Cc1ccc(Br)cc1)c1cccnc1 was tested, and the Potency was “inactive”. With CNC(=O)C(=O)N/N=C/c1ccccn1 the Potency was 39.8 µM (active). In the case of COc1ccc(OCCCC(=O)Oc2ccc(OC)cc2)cc1, the Potency is reported as “inactive”. Cc1cccc(C(=O)N2CCc3c([nH]c4ccccc34)C2CC(C)C)n1 (centres undefined) was tested, and the Potency was “inactive”. For Cc1ccc(C2C=C(c3ccc(Cl)cc3)Nc3nc(NC(=O)CCC(=O)O)nn32)cc1 (centres undefined), the Potency was 79.4 µM (active). In the case of Cc1ccc(Oc2ccc(N)cc2)cc1, the Potency is reported as 31.6 µM (active). Cc1nn(-c2ccccc2)c2c1C(c1cccc([N+](=O)[O-])c1)N(c1ccccc1)C(=O)N2 (centres undefined) was tested, and the Potency was “inactive”. O=C(CSc1nnc(COc2ccc(Cl)cc2)n1Cc1ccco1)N1CCNC1=O was tested, and the Potency was “inactive”. In the case of COc1cc(C)ccc1OCCSc1nc2ccc(NC(=O)c3ccc(C)cc3)cc2s1, the Potency is reported as “inactive”. In the case of COc1ccc(Nc2ncc(C(=O)Nc3cc(C)ccc3OC)c3ccccc23)cc1, the Potency is reported as “inactive”. For COc1cc(C(=O)N[C@@H](C)C(=O)NCc2ccco2)cc(OC)c1OC, the Potency was “inactive”. In the case of CCC(CC)c1nn2cc(-c3ccccc3)nc2s1, the Potency is reported as “inactive”. COc1ccc(-n2nnc(-c3nsc(NC(=O)c4ccc(C)c(C)c4)n3)c2C)cc1Cl was tested, and the Potency was “inactive”. With O=C(CSc1oc(-c2ccco2)nc1S(=O)(=O)c1ccccc1)c1ccc(Cl)cc1 the Potency was “inactive”. For O=c1n(Cc2cccc(C(F)(F)F)c2)c2ccccc2c2nc(-c3ccccc3)nn12, the Potency was “inactive”. COC(=O)c1ccc(NC(=S)NN2CCOCC2)cc1 was tested, and the Potency was “inactive”. For O=C(Nc1ccc(F)cc1F)c1ccc2c(=O)n3c(nc2c1)CCCCC3, the Potency was “inactive”. Cc1ccccc1NC(=O)Nc1ccccc1N1CCCCC1 was tested, and the Potency was “inactive”. For Cn1c(=O)oc2cc(S(=O)(=O)CCC(=O)NCCc3ccc(Cl)cc3)ccc21, the Potency was “inactive”. In the case of Cc1ccc(NC(=O)CSc2nc3c([nH]c4ccccc43)c(=O)n2-c2ccccc2)c(C)c1, the Potency is reported as “inactive”. For O=C(NC(=S)Nc1ccccc1C(=O)O)c1ccc(-c2ccc(Br)cc2)o1, the Potency was 44.7 µM (active). For C=CCCC(=O)Nc1nc(C)c(-c2csc(Nc3ccc(Cl)cc3)n2)s1, the Potency was 44.7 µM (active). In the case of Cc1[nH]c2c(C(=O)N3CCCC(CCC(=O)NCc4ccccc4F)C3)cccc2c1C (centres undefined), the Potency is reported as 70.8 µM (active). With COc1ccc2c3c(c(=O)oc2c1OCC(=O)C(C)(C)C)CCCC3 the Potency was 79.4 µM (active). For O=C(CCOc1ccccc1)N(Cc1cccnc1)c1nc2ccc(Cl)cc2s1, the Potency was “inactive”. With Cc1cc(C)c(NC(=O)CN2CCCCCC2)c(C)c1 the Potency was “inactive”. In the case of CN(C(=O)c1ccc2c(c1)N(Cc1cccc(Cl)c1)C(=O)c1ccccc1S2=O)C1CCCCC1 (centres undefined), the Potency is reported as “inactive”. For CC(C)c1ccc2oc(-c3cc(NC(=O)c4cccs4)ccc3Cl)nc2c1, the Potency was “inactive”. For CC(O)CN(Cc1ccc(Cl)cc1)CC(C)O (centres undefined), the Potency was 56.2 µM (active). Oc1c(CN2CCCC2)cc(COCc2ccccc2)c2cccnc12 was tested, and the Potency was 17.8 µM (active). For Cc1ccc(C)n1-c1nnc(N2CCC(C(=O)NCc3ccccc3Cl)CC2)s1, the Potency was “inactive”. C#CCOCCOCCOCCNc1nc(N2CCN(C(=O)[C@H](Cc3ccc(O)cc3)n3cc(C(N)CC(C)C)nn3)CC2)nc(N2CCN(C(=O)[C@H](CCC(=O)O)n3cc(C(N)[C@H](C)CC)nn3)CC2)n1 (some centres undefined) was tested, and the Potency was 70.8 µM (active). For CCc1ccc(NC(=O)c2cc3c(=O)n(Cc4cccnc4)ccc3nc2C)cc1, the Potency was “inactive”. For COc1ccccc1NC(=O)Cn1cnc2ccc(S(=O)(=O)N3CCC(C)CC3)cc2c1=O, the Potency was “inactive”. In the case of Cn1c(C(=O)Nc2cccc(C(F)(F)F)c2)cc2c(=O)n3ccccc3nc21, the Potency is reported as “inactive”. For COc1cccc(/C=C2\SC(=N)N(c3ccc(F)cc3)C2=O)c1, the Potency was “inactive”. With Cc1ccc(C(C)C)cc1OCC(=O)Nc1ccccc1N1CCCC1 the Potency was “inactive”. In the case of Cc1cc(C)cc(NC(=O)CSc2nc3nccnc3c(=O)n2CCc2c[nH]c3ccccc23)c1, the Potency is reported as “inactive”. With CCOC(=O)N1CCN(C(c2cccnc2)c2ccc3cccnc3c2O)CC1 (centres undefined) the Potency was 15.8 µM (active). In the case of COc1cnc(-c2ccccn2)nc1Oc1ccc(C(C)(C)C)cc1, the Potency is reported as 22.4 µM (active). For O=C(c1cc2c(s1)CCC2)N1CCN(c2ccccc2)CC1, the Potency was 56.2 µM (active). With COc1ccc(CC(=O)N2CC(=O)Nc3ccc(Br)cc3C2c2ccc(F)cc2)cc1OC (centres undefined) the Potency was “inactive”. COc1ccc(OCC(O)CNC(=O)Nc2ccc(Cl)cc2)cc1 (centres undefined) was tested, and the Potency was “inactive”. In the case of CCOC(=O)c1c(/N=C/c2cc(C)ccc2O)sc2c1CCC2, the Potency is reported as 50.1 µM (active). With CN(C)c1cccc(C(=O)Nc2nc3ccc(S(=O)(=O)NC(C)(C)C)cc3s2)c1 the Potency was “inactive”. With CCc1ccccc1NC(=O)CSc1nc(C)c(C(=O)Nc2ccccc2)c(-c2ccc(Cl)cc2)c1C#N the Potency was “inactive”. For Cc1ccc(OCc2nc(C#N)c(N3CCCC3)o2)cc1, the Potency was “inactive”. In the case of O=C(CSc1ncn[nH]1)NCc1ccc2c(c1)OCO2, the Potency is reported as “inactive”. For CC(=O)N1CCN(CC(=O)Nc2ccc(C)c(F)c2)CC1, the Potency was 44.7 µM (active). CCOC(=O)c1cccc(NS(=O)(=O)c2cc(-c3cnc(C)o3)ccc2OC)c1 was tested, and the Potency was “inactive”. COc1ccc(CCNC(=O)c2nn(C)c3c2CSc2ccccc2-3)cc1OC was tested, and the Potency was “inactive”. With O=C(CCCn1c(=O)c2cccn2c2cccnc21)NCc1ccc(F)cc1 the Potency was “inactive”. Cc1ccc(-n2ncc(C(=O)N(C)Cc3ccccc3)c2-n2cccc2)cc1 was tested, and the Potency was “inactive”. In the case of Cc1cccc(N2CCN(C(=O)c3ccc4c(c3)CCN4S(=O)(=O)c3ccccc3)CC2)c1C, the Potency is reported as “inactive”. COc1ccc(NC(=O)N2CCC(Cc3ccccc3)CC2)cc1 was tested, and the Potency was “inactive”. For O=C(NCc1ccc2c(c1)CCN2C(=O)c1ccccc1)c1ccccc1, the Potency was “inactive”. For Cc1cc(NC(=O)CSc2ncc(C(=O)Nc3ccc(Cl)cc3)c(=O)n2C)no1, the Potency was “inactive”. With O=C(CCc1nc(CN2CCN(S(=O)(=O)c3ccc(Br)cc3)CC2)no1)N1CCCCC1 the Potency was “inactive”. Cc1nnc(NCc2ccccc2)c2c1nnn2Cc1ccc(F)cc1 was tested, and the Potency was “inactive”. In the case of COC(=O)C1=CN(Cc2ccc(OC)cc2)C=C(C(=O)OC)C1c1ccc(O)c(OC)c1, the Potency is reported as “inactive”. For COc1ccc(-c2cc(C(=O)NCc3cc(OC)c(OC)c(OC)c3)[nH]n2)cc1, the Potency was “inactive”. CCOC(=O)N1CCC(NC(=O)c2cnn(-c3cccc(C)c3)c2C2CCN(C(=O)OC(C)(C)C)CC2)CC1 was tested, and the Potency was “inactive”. C#CCOCCOCCOCCNc1nc(N2CCN(C(=O)[C@H](CCCCN)n3cc([C@@H](N)C(C)CC)nn3)CC2)nc(N2CCN(C(=O)[C@H](Cc3ccc(O)cc3)n3cc([C@@H](N)C(C)CC)nn3)CC2)n1 (some centres undefined) was tested, and the Potency was 44.7 µM (active). In the case of COc1ccc(NC(=O)CN(C)C(=O)c2cc(-c3ccc(C)o3)nc3ccccc23)cc1, the Potency is reported as “inactive”. With O=C1OC(c2ccc(Cl)cc2)=N/C1=C\c1cccnc1 the Potency was “inactive”. O=c1cc(CSc2ncn[nH]2)[nH]c2ccc(F)cc12 was tested, and the Potency was “inactive”. With CN(C)c1nc(-c2cccnc2)nc(-c2ccc(Cl)cc2)c1C#N the Potency was “inactive”. With O=c1[nH]c2ccccc2n2c(-c3ccccc3)nnc12 the Potency was 20 µM (active). For CCc1ccc(NC(=O)c2cnc3c(-c4ccccc4)c(C)nn3c2C)cc1, the Potency was “inactive”.
Further: nearly all actives have a fitted effect of over 60% in size.
Potency means the concentration at half of the fitted maximal effect.
